{"source": "PubChem BioAssay AID1347074", "about": "(Center for Chemical Genomics, University of Michigan, 2019)", "note": "The campaign covered roughly 47,000 compounds. About 2,800 (6%) were called active. Rule as the data show it: active = z-score above about 3 (passing the limit was not always enough); inactive = the rest. This excerpt belongs to a sample that is enriched for actives."}
{"target": "Endoribonuclease Dicer (Homo sapiens) (UniProt Q9UPY3)", "sequence (Q9UPY3 whole entry, looked up)": "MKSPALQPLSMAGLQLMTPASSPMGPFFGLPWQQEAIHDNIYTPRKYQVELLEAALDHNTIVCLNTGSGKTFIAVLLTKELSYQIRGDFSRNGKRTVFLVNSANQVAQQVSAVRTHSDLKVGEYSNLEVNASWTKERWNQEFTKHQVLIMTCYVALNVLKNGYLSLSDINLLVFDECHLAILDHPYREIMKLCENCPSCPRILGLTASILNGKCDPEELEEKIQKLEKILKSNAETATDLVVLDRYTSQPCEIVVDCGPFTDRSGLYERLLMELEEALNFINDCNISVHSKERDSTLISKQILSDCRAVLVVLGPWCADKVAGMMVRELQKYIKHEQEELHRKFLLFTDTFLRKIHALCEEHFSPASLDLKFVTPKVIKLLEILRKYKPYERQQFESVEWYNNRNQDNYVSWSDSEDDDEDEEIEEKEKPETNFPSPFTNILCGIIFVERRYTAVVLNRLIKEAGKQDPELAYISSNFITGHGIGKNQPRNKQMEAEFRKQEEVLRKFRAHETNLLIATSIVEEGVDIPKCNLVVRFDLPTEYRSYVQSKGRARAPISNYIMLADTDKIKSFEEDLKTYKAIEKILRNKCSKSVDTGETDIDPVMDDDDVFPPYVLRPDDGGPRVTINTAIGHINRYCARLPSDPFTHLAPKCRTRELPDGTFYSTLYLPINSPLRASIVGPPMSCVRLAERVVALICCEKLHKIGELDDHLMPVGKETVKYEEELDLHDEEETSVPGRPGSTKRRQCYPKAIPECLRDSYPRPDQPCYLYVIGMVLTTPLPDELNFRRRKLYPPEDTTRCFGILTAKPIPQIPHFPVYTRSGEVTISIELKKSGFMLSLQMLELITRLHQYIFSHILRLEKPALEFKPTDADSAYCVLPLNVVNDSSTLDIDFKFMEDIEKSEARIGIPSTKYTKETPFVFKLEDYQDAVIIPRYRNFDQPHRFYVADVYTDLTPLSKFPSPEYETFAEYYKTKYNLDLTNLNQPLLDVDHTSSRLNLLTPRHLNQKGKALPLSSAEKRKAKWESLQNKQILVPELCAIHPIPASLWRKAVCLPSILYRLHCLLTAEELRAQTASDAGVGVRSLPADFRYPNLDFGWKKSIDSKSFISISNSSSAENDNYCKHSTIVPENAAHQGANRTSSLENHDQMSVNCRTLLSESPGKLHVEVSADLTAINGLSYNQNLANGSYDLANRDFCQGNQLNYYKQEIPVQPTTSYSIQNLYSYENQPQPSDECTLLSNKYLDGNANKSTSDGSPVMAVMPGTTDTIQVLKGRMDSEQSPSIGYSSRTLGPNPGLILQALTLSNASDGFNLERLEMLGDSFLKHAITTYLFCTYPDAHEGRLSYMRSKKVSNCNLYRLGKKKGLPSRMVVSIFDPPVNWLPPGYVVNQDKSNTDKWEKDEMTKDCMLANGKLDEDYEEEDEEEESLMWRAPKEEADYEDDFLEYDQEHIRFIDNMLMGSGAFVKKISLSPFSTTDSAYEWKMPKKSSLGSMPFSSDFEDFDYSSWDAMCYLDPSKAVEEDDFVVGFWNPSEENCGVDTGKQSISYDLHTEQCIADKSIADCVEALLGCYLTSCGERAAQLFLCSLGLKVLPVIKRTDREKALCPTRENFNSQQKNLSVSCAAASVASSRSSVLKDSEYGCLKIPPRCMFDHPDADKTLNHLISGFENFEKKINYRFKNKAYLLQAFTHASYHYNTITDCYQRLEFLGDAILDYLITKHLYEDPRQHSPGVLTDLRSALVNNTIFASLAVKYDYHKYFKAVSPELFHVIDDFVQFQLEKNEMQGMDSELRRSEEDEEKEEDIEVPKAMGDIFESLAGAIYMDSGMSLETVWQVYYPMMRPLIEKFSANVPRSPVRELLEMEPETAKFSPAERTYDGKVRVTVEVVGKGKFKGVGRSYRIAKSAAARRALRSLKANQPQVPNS", "assay": "Dicer cleavage of pre-miR-21 blockers – biochemical, cat-ELCCA, chemiluminescence, primary screen (AID 1347074);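 also: plate controls were vehicle for no effect and no enzyme for full effect; higher signal means more uncleaved substrate so more Dicer inhibition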", "conditions": "cat-ELCCA pre-miR-21 Dicer processing, at 25 µM, active compounds read high"}
{"smiles": "CN(C(=O)CSc1nc(C2CCCCC2)c(C#N)c(=O)[nH]1)c1ccccc1", "z-score": "-0.59 (inactive)"}
{"smiles": "CC(C)N1CCC(=O)N(c2ccccc2Cl)C1=O", "z-score": "5.02 (active)"}
{"smiles": "COc1cc(C(=O)NCC2CCCO2)c(OC)cc1C(=O)NCC1CCCO1", "note": "(centres undefined)", "z-score": "1.74 (inactive)"}
{"smiles": "Clc1ccc(Cn2c(-c3ccco3)nc3ccccc32)cc1", "z-score": "2.46 (inactive)"}
{"smiles": "Cc1c2occ(-c3ccccc3)c2cc2c1oc(=O)c1ccccc12", "z-score": "2.4 (inactive)"}
{"smiles": "Cc1ccc(NC(=O)Nc2cc(-c3ccccc3)nn2C)cc1Cl", "z-score": "0.04 (inactive)"}
{"smiles": "COc1nc(NC(=O)NS(=O)(=O)c2ccccc2C(F)(F)F)nc(C23CC4CC(CC(C4)C2)C3)n1", "z-score": "-0.58 (inactive)"}
{"smiles": "C=CCn1c(SCc2nnc(SCC(=O)c3ccc(Cl)cc3)o2)nnc1-c1ccccc1", "z-score": "1.72 (inactive)"}
{"smiles": "COc1ccc(-c2c(-c3ccccc3)oc3ncnc(N)c23)cc1", "z-score": "4.1 (active)"}
{"smiles": "CCS(=O)(=O)n1nc(-c2ccccc2)nc1SCc1ccccc1", "z-score": "3.99 (active)"}
{"smiles": "CSCC(CSC)OC(=O)NC(=O)c1c(Cl)cccc1Cl", "z-score": "-0.86 (inactive)"}
{"smiles": "CC(Oc1cccc2c(=O)c3ccccc3oc12)C(=O)O", "note": "(centres undefined)", "z-score": "-0.48 (inactive)"}
{"smiles": "CC1=C(C(=O)OCCc2ccccc2)C(c2cccs2)C2=C(CCCC2=O)N1", "note": "(centres undefined)", "z-score": "0.14 (inactive)"}
{"smiles": "COc1ccc(N2CCN(Cc3nc4c(c(=O)n(C)c(=O)n4C)n3CC(=O)C(C)(C)C)CC2)cc1", "z-score": "-2.02 (inactive)"}
{"smiles": "Cc1cc(C)cc(Oc2coc3cc(OCC(=O)O)ccc3c2=O)c1", "z-score": "-0.66 (inactive)"}
{"smiles": "O=C1CC(c2ccccc2)CC2=C1C(c1cccc(Cl)c1)Nc1ccccc1N2", "note": "(centres undefined)", "z-score": "1.52 (inactive)"}
{"smiles": "COC(OC)c1nc(SCc2ccc(Cl)cc2)ncc1C(=O)O", "z-score": "-1.32 (inactive)"}
{"smiles": "Cc1ccc2nc(-c3cccnc3)[nH]c2c1", "z-score": "-0.74 (inactive)"}
{"smiles": "O=C(Nc1cccc(C(F)(F)F)c1)Nc1ccccc1SCc1ccc(Cl)cc1", "z-score": "-1.32 (inactive)"}
{"smiles": "O=C(/C(=N\\N=C\\c1ccc2c(c1)OCO2)c1ccccc1)c1ccccc1", "z-score": "-1.69 (inactive)"}
{"smiles": "COc1cccc(C2Nc3ccccc3-c3cc(C)nn32)c1O", "note": "(centres undefined)", "z-score": "-0.43 (inactive)"}
{"smiles": "Cc1cc(NC(=O)CCC2COc3ccccc3O2)no1", "note": "(centres undefined)", "z-score": "0.67 (inactive)"}
{"smiles": "Clc1ccc(-c2csc(N/N=C\\c3ccn[nH]3)n2)cc1", "z-score": "0.61 (inactive)"}
{"smiles": "CCCC1CCc2c(sc(NC(=O)COc3ccc(Cl)cc3)c2C(N)=O)C1", "note": "(centres undefined)", "z-score": "-0.31 (inactive)"}
{"smiles": "O=C(Oc1ccc2ccccc2c1)c1ccncc1", "z-score": "0.81 (inactive)"}
{"smiles": "CCCC1=NN(c2ccc(S(N)(=O)=O)cc2)C(=O)C1", "z-score": "-4.3 (inactive)"}
{"smiles": "COc1ccc(C2N3CC4(C)CN2CC(C)(C3)C4)cc1", "note": "(centres undefined)", "z-score": "1.02 (inactive)"}
{"smiles": "CSC(=Nc1ccccc1C(F)(F)F)N1CCCC1", "z-score": "1.69 (inactive)"}
{"smiles": "O=C1c2oc3ccccc3c(=O)c2C(c2ccccc2F)N1c1nncs1", "note": "(centres undefined)", "z-score": "-0.05 (inactive)"}
{"smiles": "COc1cc2c(cc1OC)C(C)N(Cc1cc(C)c(O)c(C)c1)CC2", "note": "(centres undefined)", "z-score": "-0.23 (inactive)"}
{"smiles": "O=C1NC(c2ccccc2)=N/C1=C/c1ccc(F)cc1", "z-score": "3.84 (active)"}
{"smiles": "COc1ccc(-n2cnc3cc(NCc4ccco4)ccc32)cc1", "z-score": "6.39 (active)"}
{"smiles": "CN(C)NC(=O)c1csnc1-c1c(Cl)cccc1Cl", "z-score": "3.48 (active)"}
{"smiles": "O=C1CC(c2ccccc2)N(c2ccc(OC(F)(F)F)cc2)C(=S)N1", "note": "(centres undefined)", "z-score": "-0.98 (inactive)"}
{"smiles": "CN(C)/C=C1\\C(=O)c2ccc(Cl)cc2N(Cc2c(F)cccc2Cl)S1(=O)=O", "z-score": "-0.82 (inactive)"}
{"smiles": "Cc1cc(=O)[nH]c(SCc2ccc(Cl)cc2)n1", "z-score": "0.25 (inactive)"}
{"smiles": "COc1ccc(-c2nn3c(-c4ccc(OC)cc4)nnc3c3ccccc23)cc1", "z-score": "3.15 (active)"}
{"smiles": "Cc1cccc(Nc2nc(-c3ccccc3)cs2)n1", "z-score": "3.09 (active)"}
{"smiles": "CCCN1C(=O)C2(/C(=C(/O)c3ccc(F)cc3)C(=O)C(=O)N2CCCN(C)C)c2ccccc21", "note": "(centres undefined)", "z-score": "-0.34 (inactive)"}
{"smiles": "O=C(c1cccs1)c1nn(-c2ccccc2)c2nc(=O)c(Cc3ccc(Cl)cc3)nn12", "z-score": "-0.23 (inactive)"}
{"smiles": "CC(C(=O)N1CCCC1)N1c2cccc3cccc(c23)S1(=O)=O", "note": "(centres undefined)", "z-score": "-0.76 (inactive)"}
{"smiles": "CC(CC(=O)O)Oc1ccc(Cl)cc1[N+](=O)[O-]", "note": "(centres undefined)", "z-score": "-0.09 (inactive)"}
{"smiles": "C=CCn1c(SCc2nc3ccccc3[nH]2)nnc1-c1ccccc1", "z-score": "4.03 (active)"}
{"smiles": "CCOC(=O)c1cnn2c1nc(Oc1cc(C(F)(F)F)cc(C(F)(F)F)c1)c1ccccc12", "z-score": "-0.15 (inactive)"}
{"smiles": "FC(F)(F)c1cc(Cl)c2ncc(-c3ccc(Cl)c(Cl)c3)nc2c1", "z-score": "1.2 (inactive)"}
{"smiles": "CCCCCc1c(C)nc(N2CCN(Cc3ccc4c(c3)OCO4)CC2)[nH]c1=O", "z-score": "3.11 (active)"}
{"smiles": "COc1cccc(-n2[nH]nnc2=S)c1", "z-score": "1.1 (inactive)"}
{"smiles": "Nc1nc2c(c(=O)[nH]1)C(c1ccccc1F)CC(=O)N2", "note": "(centres undefined)", "z-score": "-1.01 (inactive)"}
{"smiles": "O=C(NCc1cccnc1)c1cnc2ccccc2n1", "z-score": "0.67 (inactive)"}
{"smiles": "CCC(CC)NC(=O)C1c2ccccc2Oc2ccccc21", "z-score": "6.16 (active)"}
{"smiles": "Cc1onc(-c2ccccc2Cl)c1C(=O)OCC(=O)c1ccccc1", "z-score": "4.29 (active)"}
{"smiles": "Cc1cc(C)c2c(n1)sc1c(=O)n(C)cnc12", "z-score": "1.74 (inactive)"}
{"smiles": "COc1ccc(CCNCC(O)Cn2ccc3ccccc32)cc1OC", "note": "(centres undefined)", "z-score": "-0.31 (inactive)"}
{"smiles": "Cc1cc(C)n(C(C)C(=O)Nc2ccc(F)cc2)c(=O)n1", "note": "(centres undefined)", "z-score": "2.63 (inactive)"}
{"smiles": "CCOc1ccc(S(=O)(=O)n2ccnc2)c2ccccc12", "z-score": "3.38 (active)"}
{"smiles": "COc1cc(C2c3c(oc4ccc(F)cc4c3=O)C(=O)N2Cc2ccccc2)ccc1O", "note": "(centres undefined)", "z-score": "2.47 (inactive)"}
{"smiles": "CN1CCc2c(sc3c2C(=O)NC(c2ccc(Br)cc2)N3)C1", "note": "(centres undefined)", "z-score": "-0.13 (inactive)"}
{"smiles": "Cn1c(SCC(=O)Nc2cccc(C(F)(F)F)c2)nnc1SCC(=O)Nc1cccc(C(F)(F)F)c1", "z-score": "-0.05 (inactive)"}
{"smiles": "COC(=O)C(C(=O)OC)=C(SC)SC", "z-score": "-1.16 (inactive)"}
{"smiles": "Cc1cccc(C)c1NC(=S)NCCC(=O)O", "z-score": "1.63 (inactive)"}
{"smiles": "O=c1oc2ccccc2c2c1ncn2CCCN1CCOCC1", "z-score": "0.33 (inactive)"}
{"smiles": "CC1(C)CC(=O)C=C(Nc2ccccc2)C1", "z-score": "2.68 (inactive)"}
{"smiles": "CCCOC(=O)C1=C(C)Nc2nnnn2C1c1cc(Br)ccc1OC", "note": "(centres undefined)", "z-score": "3.54 (active)"}
{"smiles": "CC1(C)N=C(N)N=C(N)N1c1ccccc1C(F)(F)F", "z-score": "1.59 (inactive)"}
